Screening data from PubChem.
CYP2C19 inh – blockers of cytochrome P450 2C19 activity – biochemical, luminescence, ADME assay, primary screen. P33261. CYP2C19 Supersomes, luciferin-H EGE luminescence, 30 min. inhibition, % at 5 µM. hit rate 21% among 96,000. AID 778, 2007;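 active = CYP2C19 inhibition above a set limit at 5 µM in the primary screen, cut at about 50% in these data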
CYP2C9 inh – blockers of cytochrome P450 2C9 activity – biochemical, luminescence, ADME assay, primary screen | inhibition, % at 5 µM | P11712 | hit rate 20% among 96,000 | CYP2C9 Supersomes, luciferin-H conversion;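 active = blocking of liver enzyme CYP2C9 beyond about 50% at 5 µM, limit read from the data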
Mac1 fbg enh – enhancers of CD11b/CD18 adhesion to fibrinogen, primary screen, K562 cells, luminescence | activation, % at 10 µM | ATPlite luminescence | hit rate 0.07% among 93,000 | AID 1499, 2009;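 active = 10 µM primary screen giving 50% or more activity, confirmed by 40% or more on retest at that dose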
Target sequence (P05107 whole entry, looked up, other chains not shown): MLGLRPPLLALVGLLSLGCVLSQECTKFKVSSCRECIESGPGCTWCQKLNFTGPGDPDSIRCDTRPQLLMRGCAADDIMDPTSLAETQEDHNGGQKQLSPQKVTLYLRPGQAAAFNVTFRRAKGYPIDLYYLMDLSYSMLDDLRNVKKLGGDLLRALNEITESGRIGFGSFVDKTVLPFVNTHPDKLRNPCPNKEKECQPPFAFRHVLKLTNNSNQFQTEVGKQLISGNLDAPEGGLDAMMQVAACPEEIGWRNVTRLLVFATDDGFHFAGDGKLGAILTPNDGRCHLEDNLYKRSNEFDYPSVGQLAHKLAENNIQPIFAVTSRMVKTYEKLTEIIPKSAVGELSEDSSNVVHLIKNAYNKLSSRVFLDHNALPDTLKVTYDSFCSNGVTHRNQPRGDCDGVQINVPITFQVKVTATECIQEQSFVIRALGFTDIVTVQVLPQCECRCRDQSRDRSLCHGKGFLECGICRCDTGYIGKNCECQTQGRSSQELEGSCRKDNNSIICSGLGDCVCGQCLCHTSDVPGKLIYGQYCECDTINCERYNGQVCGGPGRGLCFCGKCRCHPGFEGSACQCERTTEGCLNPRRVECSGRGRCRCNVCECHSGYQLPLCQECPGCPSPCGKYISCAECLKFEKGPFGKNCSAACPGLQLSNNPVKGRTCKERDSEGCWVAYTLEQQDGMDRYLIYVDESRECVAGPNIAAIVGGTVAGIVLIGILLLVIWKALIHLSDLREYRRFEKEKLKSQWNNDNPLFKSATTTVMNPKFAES
CYP2C9 activ – human CYP2C9 activators, primary screen, biochemical, luminescence. Cytochrome P450 2C9 (Homo sapiens), P11712. recombinant CYP2C9, luciferin-H conversion; active compounds read high; factor 1 = untreated enzyme, 0 = blocked. activation factor at 5 µM. hit rate 1.4% among 96,000. AID 1024, 2008;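 active = activation factor of 2 or more for CYP2C9 at a 5 µM dose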
Mac1 fbg inh – inhibitors of CD11b/CD18 adhesion to fibrinogen, primary screen, K562 cells, luminescence; inhibition, % at 10 µM; ATPlite luminescence; Mn2+ added to activate the integrin; hit rate 0.54% among 93,000; Integrin beta-2 (Homo sapiens) + Integrin alpha-M (Homo sapiens), P05107+P11215;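 active = primary inhibition of 50% or more at 10 µM, then 40% or more on retest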
CYP2C19 activ – human CYP2C19 activators, primary screen, biochemical, luminescence. activation factor at 5 µM. recombinant CYP2C19, luciferin-H EGE luminescence; active compounds read high; 0 = fully inhibited enzyme, 1 = untreated enzyme. 96,000 tested, under 10 active. AID 1025, 2008. Cytochrome P450 2C19 (Homo sapiens), P33261;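 active = activation factor of at least 2 at 5 µM in the primary screen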
Of the large screens only hits and unclear results are named; the others gave an inactive call. Most compounds without a hit are left out; they make up all but 28% or so of the library.

CCOC(=O)c1cc(S(=O)(=O)NC2CCN(C(=O)OCC)CC2)cn1C	CYP2C9 inh 56.8
O=c1c(N2CCCCC2)coc2ccccc12	none
N#CC1=C(N)Oc2cc(N)ccc2C1C1CC=CCC1 (configuration not stated)	CYP2C19 inh 89.2, CYP2C9 inh 75.9
CCc1c(C)sc(NC(=O)OC)c1C(N)=O	none
CC(C)(C)n1nc(-c2ccc(F)cc2)c2c(N)ncnc21	none
Clc1ccc(CSc2nnc(CNc3cccc(Cl)c3)o2)cc1	CYP2C19 inh 52.6
COc1ccc(N/C(C)=C2/C(=O)C(=O)N(CCO)C2c2ccc(Br)cc2)cc1 (configuration not stated)	CYP2C19 inh 59.6, CYP2C9 inh 51.9
COc1cc2c3c(c1)-c1c(sn(-c4cc(OC)ccc4OC)c1=S)C(C)(C)N3C(=O)C2=O	none (no result: Mac1 fbg enh, Mac1 fbg inh)
COCCNC(=S)N1CCOCC1	none (no result: CYP2C19 inh, CYP2C9 inh, CYP2C9 activ, CYP2C19 activ)
O=C(O)c1ccc(C(=O)Nc2cccc(NC(=O)C3CCCO3)c2)cc1 (configuration not stated)	none
CCN=C1SC(CC(=O)NCCc2ccc(OC)cc2)C(=O)N1CC (configuration not stated)	CYP2C9 inh 51
CCOc1ccccc1NC(=O)c1cccc2c1C(=O)N(CCOC)C2	CYP2C19 inh 67, CYP2C9 inh 88
COC(=O)c1cc(F)c(-n2cncn2)c(F)c1	CYP2C19 inh 70 (no result: Mac1 fbg enh, Mac1 fbg inh)
CC(C)CC(NC(=O)C1CCC(C)CC1)C(=O)Nc1ccc2c(c1)OCCO2 (configuration not stated)	CYP2C9 inh 52
CCCCNC(=O)Cn1c2c(c(-c3ccccc3Cl)cc1=O)CCC2	CYP2C19 inh 61, CYP2C9 inh 78
CCN(c1ccccc1)S(=O)(=O)c1cnc[nH]1	CYP2C19 inh 98, CYP2C9 inh 100
CC(C)c1cc(Br)ccc1OCCCN1C(=O)NC(C)(C)C1=O	CYP2C19 inh 91.7, CYP2C9 inh 78.5
CC(C)(C)n1nnnc1C(c1ccc(C#N)cc1)N1CCCC2(CCCCC2)C1 (configuration not stated)	none
Cc1cccc(NC(=O)CCn2nc(C)cc2C)c1	CYP2C19 inh 71.3, CYP2C9 activ 2.6
COc1ccc(N=Cc2cc3c(cc2O)OC(N)=C(C#N)C3c2ccccc2)cc1 (configuration not stated)	none (no result: CYP2C19 inh, CYP2C9 inh, CYP2C9 activ, CYP2C19 activ)
COc1ccc(Cl)cc1NC(=O)Cn1c(=O)n2nc(C)nc2c2ccccc21	CYP2C19 inh 59
CCOC(=O)c1cc(C#N)c(Oc2ccc(F)cc2)nc1-c1ccccc1	none (no result: Mac1 fbg enh, Mac1 fbg inh)
Cc1ccc(S(=O)(=O)N(c2ccccc2)C2CCS(=O)(=O)C2)cc1 (configuration not stated)	none
COc1ccc(OC)c(NC(=O)c2ccccc2NS(=O)(=O)c2cccc3cccnc23)c1	CYP2C19 inh 77, CYP2C9 inh 92
Cc1ccc2oc(=O)n(CC(=O)O)c2c1	none
O=C(COc1ccc2ccccc2c1Br)N1CCN(c2ccccn2)CC1	CYP2C19 inh 84.3
O=C(Nc1cccc(NC(=O)c2ccco2)c1)c1ccc2c(c1)OCO2	CYP2C19 inh 50.5
Cc1cc(C)c(NC(=O)CSc2nnc(-c3ccncc3)n2Cc2ccco2)c(Cl)c1	CYP2C19 inh 78.9, CYP2C9 inh 92.0
Cc1ccccc1OCc1nnc(SCC(=O)NCc2ccccc2)n1C	none
O=C1CCCN1c1ccc(S(=O)(=O)Oc2ccc(Cl)cc2)cc1[N+](=O)[O-]	none (no result: Mac1 fbg enh, Mac1 fbg inh)
OCCn1c(SCCOc2ccccc2)nc2ccccc21	CYP2C19 inh 75.1
O=C(C(Cl)Cl)N1c2ccccc2OCC1c1ccccc1 (configuration not stated)	CYP2C19 inh 77.8, CYP2C9 inh 75.1
CC(Sc1cccc(C(F)(F)F)c1)C(=O)NC(N)=O (configuration not stated)	CYP2C9 activ 2.4
CCn1c2ccccc2c2cc(NC(=O)CSc3nnc(-c4ccccc4)o3)ccc21	CYP2C19 inh 94.9, CYP2C9 inh 77.7
Cc1ccc(CSc2nc3sc(C)c(C)c3c(=O)n2Cc2ccco2)cc1	none
COCCCNC(=O)CCc1nc2cccnc2n1Cc1ccccc1	none
CCOC(=O)COc1ccc(/C=C2/SC(=Nc3ccccc3)N(Cc3cccnc3)C2=O)cc1OC	CYP2C19 inh 55.3, CYP2C9 inh 75.1
CCN(CC)c1ccc2cc(C(=O)Nc3ccc(-n4cnnn4)c(OC)c3)c(=O)oc2c1	none
C=CCn1c(SCC(=O)Nc2cc3oc4ccccc4c3cc2OC)nnc1-c1cnccn1	CYP2C19 inh 75.2, CYP2C9 inh 95.0
CCOC(=O)c1c(-c2ccc(C)cc2)csc1NC(=O)CCSc1nnc2ccccn12	none (no result: CYP2C19 inh, CYP2C9 inh, CYP2C9 activ, CYP2C19 activ)
Cc1ccc(CNC(=O)CCSCCC(=O)NCc2ccc(C)cc2)cc1	CYP2C9 inh 69.6
COc1ccc(C(=O)Cn2nnc(-c3cccs3)n2)cc1	none
CCc1nc(SCc2cccnc2)[nH]c(=O)c1C	CYP2C9 inh 82.0
Cc1ccc(C(=O)N/C(=C\c2cccs2)c2nc3ccccc3[nH]2)cc1	none (no result: CYP2C19 inh, CYP2C9 inh, CYP2C9 activ, CYP2C19 activ)
CNc1oc(-c2ccc(Cl)cc2)nc1P(=O)(c1ccccc1)c1ccccc1	CYP2C9 inh 63.7 (no result: Mac1 fbg enh, Mac1 fbg inh)
Cc1cc2c(cc1C)CSC(c1ccccc1OC(=O)C(C)(C)C)SC2	CYP2C9 inh 52.4
CC(=O)OCc1c(F)c(F)c(-n2nc(C)cc2C)c(F)c1F	none
CCOC(=O)N1CCC(N2Cc3cccc(C(=O)Nc4ccc(OC)c(OC)c4)c3C2=O)CC1	CYP2C19 inh 70.0, CYP2C9 inh 94.8
CCC(=O)Nc1ccc(N2CCN(C(=O)c3ccccc3C)CC2)cc1	none
Cc1ccnc(NC(=O)c2cc(S(=O)(=O)N3CCCCC3)ccc2Cl)c1	CYP2C9 inh 88.4
C/C(=N\NC(=O)COc1ccc(C)cc1C(C)C)c1cc2ccccc2o1	none (no result: CYP2C19 inh, CYP2C9 inh, CYP2C9 activ, CYP2C19 activ)
CC(C)CNC1=CC(=O)CC(c2ccco2)C1 (configuration not stated)	CYP2C19 inh 55.4
COc1ccc(NC(=O)Cn2nnc(-c3ccccc3F)n2)cc1Cl	none
CCOC(=O)CCn1c(=O)c2c(nc(Br)n2Cc2ccccc2)n(C)c1=O	CYP2C19 inh 60
Cc1ccc(-n2nnnc2SCC(=O)NCCC2=CCCCC2)c(C)c1	CYP2C19 inh 71, CYP2C9 inh 80
COc1cccc(C(=O)NC2CCN(C(=O)N3CCCCC3)CC2)c1	none
COC1CCCCC1NS(=O)(=O)c1ccc(Cl)cc1 (configuration not stated)	CYP2C19 inh 94
Cc1ccc(OC(C)C(=O)N2CCc3ccccc32)cc1 (configuration not stated)	none
CC(C)c1nc(C#N)c(NCCCn2ccnc2)o1	CYP2C19 inh 100.4, CYP2C9 inh 91.4
Cc1ccc(C)c(Cn2nnc3c(=O)[nH]c(C4CCCN(C(=O)CC(C)C)C4)nc32)c1 (configuration not stated)	CYP2C19 inh 61, CYP2C9 inh 79
